The whole screen tested about 400,000 compounds, of which about 2,100 (0.53%) were called active. About 14% were inconclusive and are not listed. How the calls were made is not given here. The sample as a whole holds a higher share of actives than the screen did.
What follows are compounds tested against Ataxin-2 (Homo sapiens) (UniProt Q99700) (assay: qHTS for Inhibitors of ATXN expression.).
Type: functional

Ataxin-2 (Homo sapiens), sequence (Q99700 whole entry): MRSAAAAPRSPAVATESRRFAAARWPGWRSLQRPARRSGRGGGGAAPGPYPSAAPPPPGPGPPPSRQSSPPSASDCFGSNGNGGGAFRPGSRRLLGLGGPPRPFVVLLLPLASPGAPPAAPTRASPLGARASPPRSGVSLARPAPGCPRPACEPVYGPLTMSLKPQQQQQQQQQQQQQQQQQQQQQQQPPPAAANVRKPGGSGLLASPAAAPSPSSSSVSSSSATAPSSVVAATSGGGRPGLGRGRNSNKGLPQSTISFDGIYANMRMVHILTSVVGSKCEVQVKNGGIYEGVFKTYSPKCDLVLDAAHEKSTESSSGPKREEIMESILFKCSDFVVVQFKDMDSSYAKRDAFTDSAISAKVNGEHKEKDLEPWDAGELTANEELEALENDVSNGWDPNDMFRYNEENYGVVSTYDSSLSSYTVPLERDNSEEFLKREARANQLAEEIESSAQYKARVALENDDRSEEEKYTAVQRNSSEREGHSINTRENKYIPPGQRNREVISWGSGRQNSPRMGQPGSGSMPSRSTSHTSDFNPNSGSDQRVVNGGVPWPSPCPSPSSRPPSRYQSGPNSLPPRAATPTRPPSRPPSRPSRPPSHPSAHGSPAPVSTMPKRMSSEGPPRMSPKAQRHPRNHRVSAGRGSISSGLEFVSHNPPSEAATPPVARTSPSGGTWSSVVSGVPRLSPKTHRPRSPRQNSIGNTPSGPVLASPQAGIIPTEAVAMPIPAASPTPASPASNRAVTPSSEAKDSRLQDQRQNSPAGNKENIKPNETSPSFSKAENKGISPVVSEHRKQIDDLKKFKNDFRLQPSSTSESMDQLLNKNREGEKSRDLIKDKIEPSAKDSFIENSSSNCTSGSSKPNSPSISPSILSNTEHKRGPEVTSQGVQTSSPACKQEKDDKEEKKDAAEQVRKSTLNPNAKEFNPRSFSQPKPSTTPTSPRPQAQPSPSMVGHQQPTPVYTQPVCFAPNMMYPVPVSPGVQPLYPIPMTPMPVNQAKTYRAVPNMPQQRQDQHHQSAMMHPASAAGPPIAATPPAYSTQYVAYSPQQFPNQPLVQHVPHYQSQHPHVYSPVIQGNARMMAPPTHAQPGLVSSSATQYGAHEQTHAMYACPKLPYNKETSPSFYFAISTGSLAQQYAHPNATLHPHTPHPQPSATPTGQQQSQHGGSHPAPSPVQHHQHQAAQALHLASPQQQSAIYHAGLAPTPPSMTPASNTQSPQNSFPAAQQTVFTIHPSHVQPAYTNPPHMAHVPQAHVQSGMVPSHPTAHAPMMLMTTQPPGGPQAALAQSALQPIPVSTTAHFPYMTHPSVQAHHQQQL

Row | Structure (SMILES) | Potency
1 | CCOc1ccc(C(C)NC(=O)c2cccs2)cc1OCC (stereo unspecified) | inactive
2 | CCCn1c(=N)c(C(=O)NCc2cccnc2)cc2c(=O)n3cccc(C)c3nc21 | inactive
3 | Cc1ccccc1NC(=O)c1cc(S(=O)(=O)N2CCCCC2)ccc1N1CCOCC1 | inactive
4 | Cc1ccc(NC(=O)CN(C)C(=O)Cn2ncc(Cl)c(Cl)c2=O)cc1 | 28.2 µM (active)
5 | COC(=O)c1c(NC(=S)NC(=O)c2ccco2)sc2c1CCCC2 | inactive
6 | COc1cc(CNC2CCCC2)cc(Cl)c1OCc1ccccc1F | 28.2 µM (active)
7 | CCS(=O)(=O)c1ncc(Cl)c(C(=O)Nc2ccccc2OC)n1 | 35.5 µM (active)
8 | CN(C)CCNC(=O)c1cccc(-c2cnc3c(NC=O)cc(-c4cccc(F)c4)cn23)c1 | 31.6 µM (active)
9 | CC1=CC(=Cc2sc3ccccc3[n+]2C)C=C(C)N1CC1CCCO1 (stereo unspecified) | inactive
10 | CCN(CC)CCn1c(-c2ccccc2)cs/c1=N\c1ccccc1 | 15.8 µM (active)
11 | CN1Cc2c(N3CCOCC3)nc3sc(C(=O)c4ccc(Br)cc4)c(N)c3c2CC1(C)C | inactive
12 | Cc1ccc(Cl)c(NC(=O)COC(=O)c2ccccc2C(=O)c2ccc(Cl)c([N+](=O)[O-])c2)c1Cl | 20 µM (active)
13 | CCc1nnc(NC(=O)CSc2nc3c(cc2C#N)CCC3)s1 | inactive
14 | Cc1cc(/C=C2\C(=N)N3N=C(S(C)(=O)=O)SC3=NC2=O)c(C)n1Cc1ccccc1 | inactive
15 | COc1ccc2nc(N3CCCC(O)C3)c(C#N)cc2c1 (stereo unspecified) | inactive
16 | O=C1C=C(C#Cc2ccc(Oc3ccccc3)cc2)C[C@@H](c2ccc(F)cc2)C1 | 28.2 µM (active)
17 | O=[N+]([O-])c1ccc(-c2nc(Nc3cccc(O)c3)c3ccccc3n2)cc1 | 31.6 µM (active)
18 | Cc1cccc(NC(=O)c2sc3nc4c(c(-c5ccco5)c3c2N)CCC4)c1 | inactive
19 | CCOC(=O)C1CCCN(CCC(=O)Nc2cc(C)ccc2C)C1 (stereo unspecified) | inactive
20 | CN(C)CC(O)c1ccc(C=Cc2ccc(Cl)cc2)cc1 (stereo unspecified) | 31.6 µM (active)
21 | Clc1ccc(-n2nnnc2Sc2ncnc3sccc23)cc1 | 20 µM (active)
22 | O=C(CCl)Nc1cccc(S(=O)(=O)NC2=NCCCCC2)c1 | 11.2 µM (active)

Row | Structure (SMILES) | Potency
23 | CC(=O)c1ccc(N2CCN(C(=O)c3ccc(Cn4c(=S)[nH]c5ccc(N6CCOCC6)cc5c4=O)cc3)CC2)cc1 | inactive
24 | O=C1c2ccccc2-c2ccc(C(=O)N3CCCCC3)cc21 | inactive
25 | Cc1ccc(-n2nc3c(=O)n(CC(=O)NC4CCCCC4)nc(C)c3c2C)cc1 | inactive
26 | Cc1ccc(-c2nc(C[S+]([O-])CC(=O)NC3CC3)c(C)o2)cc1 (stereo unspecified) | inactive
27 | Cn1cc(CN2CCC(n3nccc3NC(=O)c3ccc4c(c3)OCO4)CC2)cn1 | inactive
28 | COc1ccccc1OCc1ccc(C(=O)Nc2ccccc2)cc1 | inactive
29 | Cc1cc(C)c(C#N)c(OCc2ccc(Cl)nc2)n1 | inactive
30 | COC(=O)c1ccc(-c2sc3nc(N4CCOCC4)c4c(c3c2N)CC(C)(C)OC4)o1 | inactive
31 | CCOc1cc(C2c3c(-c4ccc(Br)cc4)n[nH]c3C(=O)N2c2ccc(Cl)cc2)ccc1O (stereo unspecified) | 28.2 µM (active)
32 | CCCCN(C(=O)c1ccc2ccccc2c1)c1c(N)n(CCCC)c(=O)[nH]c1=O | inactive
33 | Cc1nnc(N2CCCC(C(=O)NCCN(C)C)C2)c2nn(-c3ccccc3)c(C)c12 (stereo unspecified) | 44.7 µM (active)
34 | C=CCN(C(=O)CSc1nc2ccsc2c(=O)n1Cc1ccccn1)c1ccccc1 | inactive
35 | Cc1ccc2nc(Cn3cc(C(F)(F)F)cc(Cl)c3=O)cc(=O)n2c1 | inactive
36 | O=c1c2ccccc2[nH]c2ccccc12 | inactive
37 | CN1C(=O)c2cccc3c(Br)ccc(c23)C1=O | inactive
38 | CCCOc1ccc(-c2nn(-c3ccccc3)cc2/C=C2\SC(N)=NC2=O)cc1 | inactive
39 | Cc1ccc2nc(N3CCN(C(=O)CCCC(=O)O)CC3)nc(-c3ccccc3)c2c1 | inactive
40 | CC(C)CN(CC(C)C)S(=O)(=O)c1ccc(C(=O)Nc2sc3c(c2C(N)=O)CCN(C(C)C)C3)cc1 | inactive
41 | O=C(CSc1nnnn1C1CCCCC1)N1CCN(C(=O)c2ccco2)CC1 | inactive
42 | Cc1cc(C)c(C#N)c(SCC(=O)Nc2nonc2N)n1 | inactive
43 | CCn1c(=N)c(C(=O)NC2CCCC2)cc2c(=O)n3ccccc3nc21 | inactive
44 | COc1ccc(CCNC(=O)CCCn2c(=O)c3ccccc3n(CC(=O)Nc3ccc(C)cc3Cl)c2=O)cc1OC | 20 µM (active)

Row | Structure (SMILES) | Potency
45 | O=C(Nc1nnc(-c2ccc3c(c2)CCCC3)o1)c1ccccc1 | 39.8 µM (active)
46 | O=c1oc2cc(O)ccc2cc1S(=O)(=O)c1ccccc1 | inactive
47 | CN(C)CC(O)CN(c1ccccc1)c1ccccc1 (stereo unspecified) | inactive
48 | Cc1cccc2cc(C#N)c(NCCNS(=O)(=O)c3ccccc3)nc12 | inactive
49 | C=Cn1cc[n+](CC(=O)c2ccc(Br)cc2)c1 | inactive
50 | O=C(O)c1ccc(NS(=O)(=O)c2ccc(NC(=O)c3ccccc3Cl)cc2)cc1 | inactive
51 | O=C(COC(=O)c1ccc2[nH]c3c(c2c1)CCCC3)NC1CCS(=O)(=O)C1 (stereo unspecified) | inactive
52 | Cc1csc(NC(=O)c2sc3nc(-c4cccs4)ccc3c2N)n1 | inactive
53 | Cc1csc(NC(=O)c2cc3c(s2)-c2ccccc2OC3)n1 | inactive
54 | CC1CCN(c2nc(CN3CCCCC3)nc3scc(-c4ccccc4)c23)CC1 | 22.4 µM (active)
55 | COc1ccc(Cl)cc1C(=O)Nc1ccc2nc(Nc3cccc(Cl)c3)cc(C)c2c1 | inactive
56 | CCOC(=O)c1ccc(N2C(=O)c3[nH]nc(-c4ccc(OC)cc4)c3C2c2cccc(O)c2)cc1 (stereo unspecified) | 31.6 µM (active)
57 | Cc1ccc(S(=O)(=O)N2CCCCC2)cc1C(=O)N(C)CC(=O)Nc1ccc(Cl)c(C(F)(F)F)c1 | 35.5 µM (active)
58 | COc1ccc(C2C=C(c3ccccc3)Nc3nc(CCCO)nn32)cc1 (stereo unspecified) | inactive
59 | COc1ccccc1CC(=O)NC(=O)c1ccccc1O | inactive
60 | O=C(Oc1cccc(C(=S)N2CCCCC2)c1)c1ccccc1 | inactive
61 | O=C(COC(=O)c1ccc(C(F)(F)F)cc1)NC(=O)NC1CCCC1 | inactive
62 | CCOC(=O)C1CCCN(S(=O)(=O)c2ccc3c4c(cccc24)C(=O)N3CC)C1 (stereo unspecified) | inactive
63 | COc1cc(C(=O)OC(C)C(=O)NC(=O)NC2CCCCC2)ccc1OC(F)F (stereo unspecified) | inactive
64 | O=C(NC1CCCC1)c1cccc2c1C(=O)c1ccc(/C=C/c3ccccc3)cc1S2(=O)=O | inactive
65 | O=C(Cc1cccc2ccccc12)Nc1ccc(Br)cc1C(=O)O | inactive
66 | CCNc1nc(N)c(C(=O)C23CC4CC(CC(C4)C2)C3)s1 | inactive

Reference: ChEMBL document CHEMBL1201862, “PubChem BioAssay data set” (2004)
